Experimental data taken from PubChem BioAssay AID1159554 (Broad Institute, 2015).
The campaign covered roughly 94,000 compounds. About 2,100 (2.2%) were called active. The sample holds actives, similar compounds and a random draw of the others, so the mix is not that of the screen. Rule as the data show it: active = activity change below about -80%; inconclusive = no clear call, values can overlap the other calls; inactive = above that.

Assay: Dd2 malaria parasite growth inhibition – SYBR Green fluorescence, single dose replicates, primary screen (AID 1159554)
Details: P. falciparum Dd2 growth, 72 h, at 10 µM, stronger effect = lower value

Activity change, active:
Cc1noc(C)c1S(=O)(=O)Nc1ccc2c(c1)C(=O)N([C@@H](C)CO)C[C@H](C)[C@@H](CN(C)C(=O)Nc1cccc3ccccc13)OCCCC[C@H](C)O2 -88.5%
CCCN(C)C[C@@H]1Oc2cc(-c3cccc(C#N)c3)ccc2S(=O)(=O)N([C@@H](C)CO)C[C@@H]1C -82.2%
C[C@H](CO)N1C[C@H](C)[C@H](CN(C)C(=O)C2CCCCC2)Oc2ncc(C#Cc3cccc(F)c3)cc2C1=O -86.4%
COc1ccc(S(=O)(=O)N(C)C[C@H]2Oc3c(NC(=O)Nc4cccc5ccccc45)cccc3C(=O)N([C@@H](C)CO)C[C@H]2C)cc1 -88.1%
C[C@@H]1CN([C@@H](C)CO)S(=O)(=O)c2ccc(C#Cc3ccccc3F)cc2O[C@H]1CN(C)C(=O)c1ccc2c(c1)OCO2 -85.3%
COc1ccc(NC(=O)N(C)C[C@H]2Oc3c(NC(=O)NC(C)C)cccc3C(=O)N([C@@H](C)CO)C[C@H]2C)cc1 -84.2%
CNC[C@H]1Oc2cc(C#Cc3ccccc3)ccc2S(=O)(=O)N([C@@H](C)CO)C[C@@H]1C -85%

Activity change, inactive:
CCC(=O)N1CC2(CN(Cc3cccnc3)C2)c2c(n(C)c3cc(OC)ccc23)[C@@H]1CO -20.9%
COc1ccc(NC(=O)Nc2cccc3c2O[C@H](CN(C)C(=O)Nc2ccc(F)cc2)[C@@H](C)CN([C@@H](C)CO)C3=O)cc1 -19.9%
C/C=C/c1ccccc1[C@H]1[C@@H](C#N)N(C(=O)Cc2ccccn2)[C@@H]1CO 1.87%
CCNC(=O)C[C@@H]1CC[C@@H]2[C@@H](COc3ccc(NC(=O)c4cccc(C(F)(F)F)c4)cc3C(=O)N2C)O1 -22.5%
Cc1ccc(S(=O)(=O)Nc2ccc3c(c2)CC(=O)N([C@H](C)CO)C[C@@H](C)[C@H](CN(C)Cc2ccc(C(F)(F)F)cc2)O3)cc1 32%
CCCNC(=O)N1C[C@H](C)[C@@H](OC)CN(C)C(=O)c2ccc(NC(=O)CC)cc2OC[C@@H]1C 52.7%
Cc1ccc(S(=O)(=O)N(C)C[C@H]2OCCCC[C@H](C)Oc3ccc(NS(=O)(=O)c4c(C)noc4C)cc3C(=O)N([C@H](C)CO)C[C@@H]2C)cc1 -35.7%
COc1ccc(S(=O)(=O)N2CCCCN3[C@H](CO)[C@@H](c4ccc(C#CC(C)C)cc4)[C@H]3C2)cc1 -38.8%
O=C(NC1CCCCC1)N1CC2(C1)[C@H](c1ccccc1)[C@@H](CO)N2S(=O)(=O)Cc1ccccc1 -4.41%
C[C@@H]1CN([C@@H](C)CO)S(=O)(=O)c2ccc(C#Cc3ccccc3)cc2O[C@@H]1CN(C)C(=O)Nc1ccccc1 -58.2%
Cc1ccccc1S(=O)(=O)N(C)C[C@@H]1OCc2ccccc2-c2c(n(C)c3ccccc23)C(=O)N([C@H](C)CO)C[C@H]1C -67.7%
C[C@@H]1CN([C@@H](C)CO)C(=O)c2cc(/C=C/c3ccccc3)cnc2O[C@H]1CN(C)C(=O)C1CCC1 -56.3%
O=C(c1ccc(F)cc1)N1CC2(C1)[C@H](c1ccccc1)[C@@H](CO)N2Cc1ccccn1 -24.5%
C[C@H](CO)N1C[C@H](C)[C@@H](CN(C)C(=O)c2ccncc2)Oc2cc(C3=CCCCC3)ccc2S1(=O)=O -11.8%
COc1ccc2c3c([nH]c2c1)[C@H](CO)N(C(=O)C1CCC1)CC31CCN(Cc2cccc(F)c2)CC1 -43.8%
COc1cccc(S(=O)(=O)N[C@H]2C=C[C@@H](CC(=O)NCc3ccccc3)O[C@@H]2CO)c1 18.4%
Cc1ccc(S(=O)(=O)Nc2ccc3c(c2)C(=O)N([C@H](C)CO)C[C@H](C)[C@@H](CN(C)S(=O)(=O)c2cn(C)cn2)OCCCC[C@H](C)O3)cc1 -12.5%
COc1ccc(NC(=O)Nc2ccc3c(c2)C(=O)N([C@@H](C)CO)C[C@H](C)[C@@H](CN(C)C(=O)Nc2cccc4ccccc24)OCCCC[C@@H](C)O3)cc1 -66%
C[C@@H]1CCCCO[C@H](CN(C)Cc2ccccc2)[C@@H](C)CN([C@@H](C)CO)C(=O)c2cc(NC(=O)Nc3ccc(F)cc3)ccc2O1 -73.3%
O=C(N[C@@H]1C=C[C@@H](CC(=O)N2CCOCC2)O[C@H]1CO)c1ccccn1 35.5%
C[C@@H]1CN([C@@H](C)CO)S(=O)(=O)c2ccc(C#Cc3ccncc3)cc2O[C@@H]1CN(C)S(=O)(=O)c1ccccc1 -55.9%
CCC(=O)N1C[C@H]2[C@@H](c3ccccc31)[C@H](CO)N2Cc1ccccc1F 0.398%
C[C@H]1CN([C@@H](C)CO)C(=O)c2c(c3ccccc3n2C)-c2ccccc2CO[C@@H]1CN(C)Cc1ccc2c(c1)OCCN2C -31.4%
C[C@@H]1CN([C@@H](C)CO)C(=O)c2cccc(NC(=O)Nc3ccccc3)c2O[C@H]1CN(C)Cc1ccccc1 -14.5%
